High-throughput results (PubChem)
USP30 inh – inhibitors of human USP30 deubiquitinase. Q70CQ3. actives 5.3% (n = 47,000). AID 1645860. inhibition, % at 25 µM. purified USP30, Ub-rhodamine cleavage fluorescence
USP10 block – inhibitors of human USP10 deubiquitinase. purified USP10, Ub-rhodamine fluorescence, 60 min. actives 1.1% (n = 47,000). AID 1645856. Q14694. inhibition, % at 20 µM
USP28 block – inhibitors of human USP28 deubiquitinase; actives 3% (n = 47,000); purified USP28, Ub-rhodamine cleavage fluorescence, 30 min; inhibition, % at 25 µM; Q96RU2
USP17 inh – inhibitors of human USP17 deubiquitinase | purified USP17, Ub-rhodamine cleavage fluorescence, 3 h | inhibition, % at 50 µM | AID 1645855 | A8MUK1 | actives 6.5% (n = 47,000)
OTUD3 inh – inhibitors of human OTUD3 deubiquitinase; Q5T2D3; inhibition, % at 25 µM; purified OTUD3, Ub-rhodamine fluorescence, 2 h; actives 0.7% (n = 47,000); AID 1645858
USP8 inh – human USP8 deubiquitinase inhibition. purified USP8, Ub-rhodamine cleavage fluorescence, 30 min. inhibition, % at 20 µM. actives 4.2% (n = 47,000)
An asterisk follows results filed as active; i = inactive; / = no result given. Shown are actives, neighbours in structure and some others; about 13% of the full set was active somewhere. Rule as the data show it: active = inhibition above about 30%; inactive = the rest.

SMILES | USP30 inh | USP10 block | USP28 block | USP17 inh | OTUD3 inh | USP8 inh
Cc1ccc(-n2nc(CO)c(C(=O)NCc3ccncc3)n2)cc1 | -29 | -11 | -13 | -9 | -9 | -1
O=C(Cn1c(=O)n(Cc2ccc(F)cc2)c(=O)c2ncccc21)N1CCCc2ccccc21 | 15 | -5 | 13 | 7 | -10 | 1
Cc1nnc(-c2nnc(NCc3ccc(Cl)cc3)c3ccccc23)o1 | 37* | -3 | 13 | 52* | 3 | 13
O=C(CCc1ccccc1)NC(c1ccccc1)c1ccccc1 | 27 | 4 | -1 | 16 | -2 | -6
O=C(Cc1cc(-c2ccc(F)cc2)on1)NCc1ccccc1 | 0 | 7 | -4 | 60* | 0 | 6
Cc1ccn(CCC(=O)N2Cc3ncc(C)n3CC2c2ccccc2)n1 (centres undefined) | -3 | -2 | 3 | -3 | 3 | 4
O=C(NCc1ccccn1)c1ccc(-c2ccc(N3CCSCC3)nc2)cc1 | 82* | 0 | 33* | 60* | 9 | 2
O=C(Cn1c(-c2ccccc2)ncc(C(=O)NC2CC2)c1=O)Nc1ccccc1 | 73* | 25 | 27 | 36* | 20 | 30*
C/C=C/C1=C(Cl)[C@@H](O)C(Cl)[C@@]1(O)C(=O)OC (some centres undefined) | -111 | -10 | -9 | -43 | -11 | -15
COc1ccc(C(=O)C2CC(=O)Nc3c2c(C)nn3-c2ccc(Br)cc2)cc1 (centres undefined) | 23 | 20 | 10 | 58* | 13 | 30*
CCc1ccc(Nc2cc(C)nc3nc(-c4ccco4)nn23)cc1 | 10 | 0 | 16 | 8 | 0 | -29
COC(=O)c1ccccc1NC(=O)Cn1c(=O)n(CCCC(=O)NCc2ccco2)c(=O)c2ccccc21 | 80* | 54* | 58* | 76* | 68* | 58*
CCNC(=O)c1ccc(N2CCNCC2)c(NS(=O)(=O)c2cc(C)ccc2C)c1 | 1 | -3 | 4 | 3 | 3 | 36*
CCOc1ccc2cc3c(nc2c1)OC(=O)N(Cc1ccc(C)o1)C3 | 53* | 3 | 13 | 21 | 13 | 15
Cc1ccccc1CNc1nc(N2CCCC2)nc2c1cnn2C | -35 | 7 | -19 | -17 | -18 | -11
O=C1CC(c2cc(F)ccc2F)c2cc3c(cc2N1)OCCO3 (centres undefined) | 20 | 2 | 14 | 9 | 6 | 6
O=C(O)c1ccccc1C(=O)Nc1ccc(SC(C(=O)Nc2ccccc2)c2ccccc2)cc1 (centres undefined) | 13 | 17 | 19 | 63* | 8 | 5
Cc1ccc(NS(=O)(=O)c2cc(NC(=O)CCc3ccccc3)ccc2C)c(C)c1 | -1 | 8 | -3 | -2 | 3 | 10
COc1ccc(NC(=O)COc2ccc(C(=O)c3ccc(F)cc3)cc2)c(OC)c1 | 9 | 1 | -1 | 10 | 4 | 9
CC1=C2C(=NCCN1)C(=O)N(c1ccccc1)C2c1cccnc1 (centres undefined) | i | -3 | -221 | -179 | -208 | -7
Cc1cccc(C(=O)NCc2nc3ccccc3n2Cc2ccccc2C)c1 | -12 | 5 | 3 | 59* | 2 | 6
COc1ccccc1/C=C(\C(=O)N1CCN(c2ccccc2)CC1)c1ccccc1 | 35* | 10 | 14 | 7 | 17 | 4
COc1cccc(Nc2c(C(=O)N3CCOCC3)cnc3nc(C)ccc23)c1 | -110 | -5 | -31 | -28 | -12 | -6
O=C(c1cc(C2CC2)[nH]n1)N1CCN(Cc2ccccc2)CC1 | 34* | 3 | 17 | 18 | 20 | -12
Cc1cc(C)n2nc(CN(C(=O)COc3ccccc3)c3ccccc3)nc2n1 | / | -2 | / | -9 | 1 | -7
O=C(Nc1cccc2ccccc12)C1CCN(c2ccc(-c3ccc(F)cc3)nn2)CC1 | / | 20 | / | 44* | 1 | 3
O=C(c1cnc2ccc(F)cc2c1S(=O)(=O)c1cccc(F)c1)N1CCCCC1 | -57 | -5 | -23 | -29 | -18 | -15
Cc1ccc(NC(=O)c2ccccc2)c(=O)n1CC(=O)N1CCCC1 | -5 | 1 | -3 | 1 | 0 | 0
O=C(Cc1c(F)cccc1Cl)N1CCC(O)(C2CCN3Cc4ccccc4N=C23)CC1 (centres undefined) | 25 | 0 | 11 | 13 | 9 | 17
